# From article PMC4336329 (PLoS ONE, 2015)
# The campaign covered roughly 310,000 compounds. About 14,000 (4.5%) showed an effect of 50% or more. The effect is printed as a negative number. What follows is part of a selection rich in strong results, with near analogues and random picks from the rest.
# Target: human ether-à-go-go-related gene (hERG) potassium channel (human, UniProt Q12809)
# Experiment: primary screen, population patch clamp on CHO cells stably expressing hERG; higher = less effect of the substance
# 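Further: peak tail current of the secondary pulse compared with the same well before compound.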
# Sequence of human ether-à-go-go-related gene (hERG) potassium channel (Q12809 whole entry, looked up): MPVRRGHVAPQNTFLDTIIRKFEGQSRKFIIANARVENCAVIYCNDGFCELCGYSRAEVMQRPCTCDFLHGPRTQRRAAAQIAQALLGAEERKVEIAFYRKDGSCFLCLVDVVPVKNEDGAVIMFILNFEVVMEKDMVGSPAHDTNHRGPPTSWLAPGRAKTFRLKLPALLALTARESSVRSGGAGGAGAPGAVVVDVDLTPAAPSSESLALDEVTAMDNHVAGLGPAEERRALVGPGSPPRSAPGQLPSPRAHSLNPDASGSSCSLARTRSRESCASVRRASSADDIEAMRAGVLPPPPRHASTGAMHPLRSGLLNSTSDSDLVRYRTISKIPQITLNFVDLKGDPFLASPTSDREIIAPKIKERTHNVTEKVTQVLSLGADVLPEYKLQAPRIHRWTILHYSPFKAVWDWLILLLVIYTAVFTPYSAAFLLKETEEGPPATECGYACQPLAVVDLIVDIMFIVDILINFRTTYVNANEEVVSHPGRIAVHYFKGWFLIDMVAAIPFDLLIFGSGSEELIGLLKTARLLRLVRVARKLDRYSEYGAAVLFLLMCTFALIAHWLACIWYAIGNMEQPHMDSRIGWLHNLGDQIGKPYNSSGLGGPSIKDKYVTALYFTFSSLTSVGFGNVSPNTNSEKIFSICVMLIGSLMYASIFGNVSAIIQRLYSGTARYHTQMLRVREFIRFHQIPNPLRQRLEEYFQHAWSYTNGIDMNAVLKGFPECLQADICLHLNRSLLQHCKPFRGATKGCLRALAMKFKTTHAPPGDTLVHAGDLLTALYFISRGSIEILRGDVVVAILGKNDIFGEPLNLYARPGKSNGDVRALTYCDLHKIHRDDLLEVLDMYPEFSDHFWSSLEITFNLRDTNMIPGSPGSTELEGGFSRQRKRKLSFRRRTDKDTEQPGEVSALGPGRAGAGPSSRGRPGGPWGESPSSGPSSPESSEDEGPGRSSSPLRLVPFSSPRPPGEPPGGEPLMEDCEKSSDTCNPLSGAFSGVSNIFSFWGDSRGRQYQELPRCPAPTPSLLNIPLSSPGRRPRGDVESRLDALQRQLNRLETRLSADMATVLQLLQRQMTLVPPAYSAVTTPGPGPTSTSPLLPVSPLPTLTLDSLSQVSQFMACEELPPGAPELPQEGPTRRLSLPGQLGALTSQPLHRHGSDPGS
row,SMILES,"hERG current change (%, negative = inhibition) at 10uM [%]"
1,CCOC(=O)c1c(C)oc2c1cc(NS(=O)(=O)c1ccc(C(=O)O)cc1)c1ccccc12,-60.7
2,CCc1ccc(NC(=S)N(CCCN2CCOCC2)Cc2ccco2)cc1,-12.6
3,CC(C)(C)n1cnc2cc(NCc3ccccc3O)ccc21,-10.1
4,COCC(=O)N1CCC(n2nccc2NC(=O)c2ccccc2OC)CC1,-1.85
5,Cc1[nH][nH]c(=O)c1C(c1ccc([N+](=O)[O-])cc1)c1c(C)[nH][nH]c1=O,23.9
6,CCC(C)(C)NC(=O)c1cc(S(=O)(=O)N2CCCCC2)ccc1N1CCOCC1,-13.4
7,O=C(Cc1cccs1)NNC(=O)c1ccc(F)cc1,3.91
8,FC(F)(F)c1cccc(N2CCN(Cc3ccoc3)CC2)c1,-60.4
9,CC1CCN(c2nc3c(c(=O)n(C)c(=O)n3C)n2Cc2ccccc2)CC1,-50
10,COc1ccccc1C(=O)Nc1cc2c(cc1C(=O)O)OCCCO2,-2.13
11,Cc1ccccc1N1CCN(Cc2nc(Cc3ccccc3)no2)CC1,9.18
12,O=S(=O)(CCc1nc2ccccc2o1)c1ccc2ccccc2c1,7.8
13,Cc1ccc(NCc2ccco2)cc1C.O=C(O)C(=O)O,1.93
14,COC(=O)c1nnn(-c2nonc2N)c1CSCCO,14.6
15,CCCCNC(=O)c1ccc(CS(=O)(=O)c2ccc(OC)cc2)o1,-7
16,CC(NC(=O)C1CCN(S(=O)(=O)c2ccc(Br)s2)CC1)c1ccccc1 (centres unmarked),-0.752
17,CCN(CC)C(=O)CN1CCC(n2c(C)nc3cc(C(F)(F)F)ccc32)CC1,-32.8
18,CCc1[nH]nc(C(=O)N2CCCC(N3CCN(c4ccccc4C)CC3)C2)c1C (centres unmarked),-23.8
19,CCOC(=O)C1(CCOc2ccccc2)CCN(Cc2cccc(OC)c2O)CC1,-70.5
20,COc1ccccc1N(CC(=O)NC(C)(C)C)C(=O)CCC(=O)Nc1nccs1,-36.5
21,Brc1ccc(OCCCOc2cccc3cccnc23)cc1,6.35
22,CC(C)OCCCNC(=O)CN1CCN(Cc2ccc(Cl)cc2)C1=O,11.6

row,SMILES,"hERG current change (%, negative = inhibition) at 10uM [%]"
1,CC(=O)Cc1nsc(NC(=O)c2csc3c2CCCC3)n1,-8.24
2,COc1cccc(CN2CCN(C(=O)CC(C)C)CC2)c1,-13.1
3,O=C(O)c1cccc2c(-c3ccccc3)c(-c3ccccc3)[nH]c12,18.5
4,O=C(CSc1ccc2nnc(-c3cccnc3)n2n1)Nc1ccc(F)cc1F,-21.5
5,Cc1ccc(NC(=S)N(CCCN2CCOCC2)Cc2cccnc2)cc1C,7.44
6,Cc1ccc2[nH]c(=O)c(CN(Cc3ccccc3)Cc3nnnn3C3CCCC3)cc2c1,-6.83
7,CSCCC(NC(=O)c1ccc([N+](=O)[O-])cc1Cl)C(=O)OCC(=O)N(C)C (centres unmarked),-2.34
8,COc1cc(/C=C/C(=O)OCC(=O)NCc2ccco2)ccc1OC(F)F,6.87
9,O=[N+]([O-])c1ccc(-n2cnc3ccccc32)c([N+](=O)[O-])c1,-57.8
10,Cc1cccc(CS(=O)(=O)c2ncc(CO)n2C)c1,16
11,COc1ccc(-c2nc(CN3CCCCC3CCc3ccccn3)c(C)o2)cc1 (centres unmarked),-90.7
12,O=C(NNC(=O)c1ccccc1Br)c1cccc(Cl)c1,-7.94
13,CC(=O)NC1C(OCc2ccccc2)OC2COC(C)(C)OC2C1O (centres unmarked),18.3
14,Cc1cc(-c2nc(C)c(-c3nnc(SCC(=O)Nc4ccc(Cl)cc4)n3C)s2)no1,2.4
15,CCCc1cc2c(cc1NS(=O)(=O)c1ccc(CCNC(C)=O)cc1)OCO2,-63
16,COC(=O)CN(c1nc(C)cc(OC)n1)S(=O)(=O)c1ccc(C)cc1,-8.25
17,O=C(OCn1ncc(Br)c(Br)c1=O)c1ccc(F)cc1,-51.4
18,CCOc1ccc(/C=C2\SC(=S)N(N3C(=O)C4CC4C3=O)C2=O)cc1 (centres unmarked),15.4
19,COCCNC(=O)CSc1ccccc1C(=O)NC1CCCc2ccccc21 (centres unmarked),5.31
20,COc1cc(NC(=O)C(c2ccccc2)c2ccccc2)c(C(=O)O)cc1OC,16.7
21,CCOC(=O)Cn1c(=O)c2c(nc3n2CCCCN3c2ccc(OCC)cc2)n(C)c1=O,-41.4
22,O=C1CN=C(c2ccccc2)c2ccccc2N1,8.11

row,SMILES,"hERG current change (%, negative = inhibition) at 10uM [%]"
1,O=C(Nc1ccnn1C1CCN(CC2CC=CCC2)CC1)c1ccccc1Cl (centres unmarked),-70.7
2,CC1(C)Cc2nc3oc4c(NCc5ccccc5)ncnc4c3cc2CO1,-10.7
3,NCc1cccc(CNc2ccc([N+](=O)[O-])cc2C(N)=O)c1,-19.9
4,Cc1nc2sccn2c(=O)c1S(=O)(=O)N1CCN(c2ccc(F)cc2)CC1,-70.2
5,CCN(CC(=O)Nc1ccc2c(c1)OCCO2)C(=O)/C=C/c1cccc(Br)c1,-28.7
6,O=C(Cc1c[nH]c2ccccc12)Nc1nccs1,0.956
7,O=C(C[n+]1ccc(C(=O)NCc2ccccc2)cc1)c1ccc(Cl)cc1.[Br-],-71.3
8,O=C(CN(C(=O)C1CSC(=O)C1)c1ccccc1F)NCc1ccc2c(c1)OCO2 (centres unmarked),-12.4
9,O=C(O)C(=O)O.c1ccc(-c2cc(N3CCOCC3)nc3ccccc23)cc1,-11.6
10,Cl.O=C(Cc1ccc(Cl)cc1)NCCN1CCCC1,-21.9
11,Cc1oc(-c2ccc(Cl)cc2)nc1CN1CCC(C(=O)NCc2ccco2)CC1,-71.2
12,N#Cc1nc(-c2ccc(F)cc2)oc1N1CCN(C(=O)c2ccco2)CC1,-75.2
13,COc1cc(/C=N/NC(=O)CCOc2ccccc2C)cc(Br)c1O,-16.4
14,CCCN(CC(=O)Nc1cccc(Br)c1)CC(=O)Nc1ccc(F)c(F)c1F,-10.1
15,CCc1cc(C(=O)N2CCN(c3ccccn3)CC2)sc1C,-3.12
16,CCOc1ccc(C(=O)CCN2CCCCCC2)cc1.Cl,-38.4
17,CCCCNC(=O)CSc1nnc(-c2cccc(S(=O)(=O)N3CCOCC3)c2)o1,-18.1
18,Cc1ccc(S(=O)(=O)Cc2ccc(C(=O)N3CCN(c4cccc(C)c4C)CC3)o2)cc1,-7.95
19,COc1ccc(NC(=O)CSc2nnc(-c3ccoc3C)n2CC2CCCO2)cc1 (centres unmarked),-5.04
20,COc1cc(CN2CCCC(CCC(=O)NCc3ccc(C)o3)C2)cc2c1OCO2 (centres unmarked),-59.9
21,Cc1cc(NC(=O)CSc2nnc(-c3ccco3)n2Cc2ccccc2)no1,-44.3
22,O=C(ONC1=NCCCCC1)c1cccc([N+](=O)[O-])c1,0.994

row,SMILES,"hERG current change (%, negative = inhibition) at 10uM [%]"
1,COc1ccc(/C(N)=N/OC(=O)c2ccc(OC)c([N+](=O)[O-])c2)cc1OC,-65
2,COC(=O)C1=C(c2ccc(F)cc2F)C[C@@H]2CC[C@H]1N2C(=O)NCCOc1ccccc1,-23.5
3,COc1ccc(CCNC(=O)C2CCC(=O)N2CCc2ccccc2)cc1OC (centres unmarked),12.4
4,O=C(Nc1cccnc1)c1cc2c(s1)-c1ccccc1OC2,-2.06
5,O=C(Nc1ccc(Br)cc1F)c1ccc2c(c1)OCCO2,12.3
6,Cc1noc(C)c1COc1cccc(C(=O)Nc2ccccc2)c1,-7.11
7,CC(C)NCCCCOc1cccc(Br)c1.O=C(O)C(=O)O,-25.8
8,COCCn1cc(C(=O)c2cc(Br)ccc2O)cc(C#N)c1=O,2.45
9,Clc1ccc2[nH]c3c(NCC4CCCO4)ncnc3c2c1 (centres unmarked),-16.2
10,NNC(=O)c1ccc(Oc2cc(Cl)cc(Cl)c2)o1,1.1
11,O=c1c2ccccc2n2c(=S)[nH]nc2n1-c1ccccc1,38.4
12,Cc1cc(C)c(C(=O)CN2C(=O)NC3(CCC(C)CC3)C2=O)cc1C (centres unmarked),11.1
13,c1ccc(-c2nc(N3CCOCC3)c3ccccc3n2)nc1,-15.9
14,COC(=O)C(C)N(C#N)c1nc(C)cc(C)n1 (centres unmarked),8.78
15,CCNS(=O)(=O)c1ccc(CCC(=O)NCc2ccccc2)cc1,-19.6
16,O=C(c1cc(-c2ccccc2)nc2ccccc12)N1CCCC1,2.55
17,O=S(CC1CC1(Cl)Cl)CC1CC1(Cl)Cl (centres unmarked),3.18
18,Cc1cccc(N2CCc3c2nc2ccc(Br)cc2c3N)c1.Cl,6.56
19,CC(Oc1ncnc2ccccc12)C(=O)Nc1cccc(S(=O)(=O)N2CCOCC2)c1 (centres unmarked),-11.3
20,O=C(NCCCn1ccnc1)c1nn2c(C(F)(F)F)cc(-c3ccccc3)nc2c1Cl,-29.6
